NIH3T3 tox: cytotoxic compounds in NIH 3T3 cells | AID 1345082 | NIH 3T3 viability, CellTiter-Glo ATP luminescence, 48-72 h | 94,000 tested, 4.3% active | Potency, µM (series often up to 96.7 µM), for inactives: top-dose activity change, negative = cytotoxicity, usual class: inhibitors; also: nearly all actives have a fitted effect of over 55% in size
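Cells were seeded at 400 per well, treated with pin-transferred compound, and kept 48 or 72 hr at 37 °C before CellTiter-Glo addition and luminescence imaging of cellular ATP.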
HEK293 tox: cytotoxic compounds in HEK 293 cells; Potency, µM (series often up to 115 µM), for the others: at the highest dose activity change, negative = cytotoxicity, actives largely listed as inhibitors; AID 1345083; 94,000 tested, 6.6% active; HEK 293 viability, ATP luminescence (CellTiter-Glo), 48-72 h; also: nearly all actives have a fitted effect of over 60% in size
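Viability of HEK 293 cells, plated at 250 cells/well, was judged by cellular ATP after compound treatment for 48 or 72 hr. Luminescence was imaged 10 min after CellTiter-Glo addition at room temperature.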
hNpr1 antagonist: blocks ANP-stimulated signaling of human Npr1 receptor | P16066 | HEK293 hNpr1 GloSensor cGMP, ANP-stimulated luminescence | Potency, µM (highest dose often 46.3 µM), for the others: at the highest dose activity change, negative = inhibition, actives largely listed as inhibitors | 76,000 tested, 1.6% active | AID 1347048; calls by dose curve; also: nearly all actives have a fitted effect of over 60% in size
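HEK293 cells stably expressing human Npr1 and cGMP GloSensor pGS-40F, loaded 2 h with 2% GloSensor reagent, given compound 30 min at room temperature. Luminescence read before and 20 min after 0.1 nM hNppA.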
Luciferase inh: inhibitors of firefly (Photinus pyralis) luciferase | P08659 | purified P. pyralis luciferase, luminescence, biochemical | Potency, µM (titrated, usually from 115 µM), usual class: inhibitors | 76,000 tested, 2.5% active; also: nearly all actives have a fitted effect of over 65% in size
Target sequence (P08659 whole entry, looked up): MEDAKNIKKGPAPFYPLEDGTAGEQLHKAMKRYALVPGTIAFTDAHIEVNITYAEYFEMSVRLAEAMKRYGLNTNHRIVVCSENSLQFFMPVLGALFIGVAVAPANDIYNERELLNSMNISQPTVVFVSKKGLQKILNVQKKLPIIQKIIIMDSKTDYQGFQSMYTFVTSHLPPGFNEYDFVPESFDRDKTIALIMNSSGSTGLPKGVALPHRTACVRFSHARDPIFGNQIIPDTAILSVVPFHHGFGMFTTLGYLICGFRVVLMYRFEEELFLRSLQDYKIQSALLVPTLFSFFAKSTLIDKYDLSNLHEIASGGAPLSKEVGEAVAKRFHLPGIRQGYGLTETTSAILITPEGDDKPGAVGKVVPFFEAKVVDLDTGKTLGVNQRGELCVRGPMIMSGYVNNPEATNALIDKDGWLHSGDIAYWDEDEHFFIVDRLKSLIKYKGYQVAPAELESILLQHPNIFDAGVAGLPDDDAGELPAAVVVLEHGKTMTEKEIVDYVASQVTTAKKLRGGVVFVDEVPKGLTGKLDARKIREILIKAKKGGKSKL
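Biochemical qHTS: compound (6-point titration) added to 10uM D-luciferin plus 10uM ATP in Tris acetate pH 7.5 buffer with Mg, Tween-20 and BSA, then purified enzyme at 10nM; light output imaged.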
Active calls of the source: *; i = inactive; ? = inconclusive; . = no result given; ! = a repeat was not active; [ ] = another dose, or the depositor's remark. Rows were chosen to be rich in hits. Some 11% of all compounds tested hit in one or more screens of this group. Unless noted, calls follow the shape of the dose curve; as a rule, active = well fitted curve in the direction sought with a large enough effect; inconclusive = small, poorly fitted or top-dose-only effect, or another doubt; inactive = no such curve, though single readings can be large; an effect the other way counts as inactive or inconclusive. % is scaled to controls: 0 for no effect and ±100 for the full control effect; potency is read from the fitted curve at half-maximal effect.

SMILES | NIH3T3 tox | HEK293 tox | hNpr1 antagonist | Luciferase inh
O=C(c1ccc(F)cc1)N1CCN(c2nnc3ccccn23)CC1 | -15% | -7% | -3% | i
COc1ccc(C(=O)NC2CCN(c3nccc(Nc4ccccc4Cl)n3)CC2)cc1 | ? | -9% | . | .
Cc1c(CN2CC(Oc3ccccc3C(=O)NCc3ccccc3)C2)cnn1C | -8% | ? | -12% | i
COCc1nc(-c2ccc(OC3CCN(C(=O)NCc4ccc(F)cc4)C3)cc2)no1 (stereo not given) | ? | ? | ? | i
CC1(C(=O)NCc2ccccc2)CN(Cc2ccccc2)Cc2ccc(N3CCOCC3)nc21 (stereo not given) | ? | 50µM* | -19% | i
Cc1ccc(NC(=O)N2Cc3[nH]cnc3C[C@H]2c2nc(-c3ccncc3)no2)cc1 | 2%[174 µM] | i | -4%[70.6 µM] | i
CCOC(=O)C1=CN(CC(=O)Nc2ccc(C)cc2C)S(=O)(=O)N=C1C | -26% | -16% | -11% | i
O=C(NCc1cccc(C(F)(F)F)c1)C1CCN(Cc2ccccc2-c2ccccc2F)CC1 | ? | 25µM* | . | .
O=c1cc(N2CCOCC2)oc2c(-c3ccccc3O)nccc12 | ? | -23%[172 µM] | 0%[70.6 µM] | i
COc1ccc(OC)c(CN2CC(Oc3ccccc3C(=O)NCc3ccccc3)C2)c1 | ? | 32µM* | -25% | i
COC(=O)c1ccc2c(c1)nc1n2[C@@H](CNC2CCCCC2)COC1 | -22%[138 µM] | -27%[172 µM] | -12%[70.6 µM] | i
O=C1CC2(CCN(Cc3ccc(F)cc3)CC2)Oc2ccccc2N1 | -10% | ? | 4% | i
COc1ccc(-c2cc(-c3ccc(OC)nc3)cn3cncc23)cc1 | 40µM* | 89µM* | -12%[70.6 µM] | i
CC(C)CN1CCC[C@H]1c1nc(-c2ccnc(N3CCOCC3)c2)no1 | ? | 89µM* | -6%[70.6 µM] | i
Cc1ccc(-c2nnc(C3CN(C(=O)c4ccc(Cl)s4)CC34CCOCC4)o2)cc1 (stereo not given) | -3% | ? | -16% | i
OC[C@@H]1O[C@H](CNCc2cccc(Cl)c2)[C@H](N2CCCC2)[C@@H]1O | 3%[138 µM] | -12%[172 µM] | -1%[70.6 µM] | i
COc1ccc(CNC(=O)c2nc3cccnc3n(Cc3ccc(OC)cc3)c2=O)cc1 | ? | 79µM*! | . | .
O=C(Cc1ccc2c(c1)OCCCO2)NC1CCCc2c1[nH]c1c(Cl)cccc21 (stereo not given) | ? | ? | -6% | i
COc1ccc(CN2CCC3(CC2)COCCN3C(=O)OCc2ccccc2)cc1O | ? | -20%[172 µM] | -2%[70.6 µM] | i
CN(C)c1cc(=O)c2ccnc(Nc3cccnc3)c2o1 | 79µM* | i | 2%[70.6 µM] | i
COC(=O)c1ccc2nc(C[C@@H]3C[C@@H](C(C)C)[C@H](CN)C=C3C)[nH]c2c1 | 63µM* | ? | -10%[70.6 µM] | i
CC(C)NC(=O)N1CCN(c2nccc(Nc3ccccc3Cl)n2)CC1 | 35µM* | ? | . | .
COC(=O)c1ccc2nc(C[C@@H]3C[C@@H](C(C)C)[C@H](CNCc4ccc(OC)cc4O)C=C3C)[nH]c2c1 | 25µM* | 20µM* | -20% | i
O=C1CN(C(=O)c2ccnc(-c3nnc4ccc(Nc5ccccc5)nn34)c2)CCN1 | 4%[138 µM] | ? | -1%[70.6 µM] | i
CCc1ccc(CNC(=O)c2nnn3cc(C)[nH]c(=O)c23)cc1 | 35µM* | -29% | -30% | i
SMILES | NIH3T3 tox | HEK293 tox | hNpr1 antagonist | Luciferase inh
Cc1noc(C)c1-c1cc2cc(CN3CCN(C)CC3)oc2c(NC2CCN(C)CC2)n1 | 89µM* | ? | 2%[70.6 µM] | i
CC(C)(C)c1ccc(C(=O)Nc2ccc(C(O)[C@H]3COCC(=O)N3Cc3ccccn3)cc2)cc1 (stereo not given in full) | ? | ? | -15% | 16µM*
COc1ccc(C(=O)N2CCC(N3Cc4cnc(C)n4C3=O)CC2)cc1 | -6% | -10% | -5% | i
Cn1ncc2c(C(=O)NC3CC3)cc(-c3ccc([S+](C)(=O)[O-])cc3)nc21 | -16% | -2% | . | .
C=CCn1cc2c3c(cccc31)[C@H](CC(C)C)N[C@H](C(=O)N1CCOCC1)C2 | ? | 100µM* | -4%[70.6 µM] | ?
Cc1cc(C)cc(-c2ccc(CN3CCCC(NC(=O)c4cccc(Cl)c4)C3)cc2)c1 (stereo not given) | ? | 40µM* | . | .
COc1ccc(-c2nc(C(C)C)nc3c2CCN(C(=O)Nc2ccc(Cl)cc2)CC3)cc1 | 35µM* | ? | 0% | i
CN(Cc1ccc(F)cc1)S(C)(=O)=O | -10%[174 µM] | -3%[230 µM] | 0%[70.6 µM] | i
C[C@H](O)c1c(-c2ccc(Cl)cc2)noc1C(=O)NC1CC1 | ? | 112µM* | -8%[70.6 µM] | i
COc1ccc2[nH]c(C[C@@H]3C[C@@H](C(C)C)[C@H](CN(Cc4ccccn4)Cc4ccccn4)C=C3C)nc2n1 | ? | ? | -13% | i
Cc1ccccc1CN1Cc2nc(-c3ccccc3)ccc2OCC1=O | ? | 89µM* | -6%[70.6 µM] | i
CCn1nccc1C(=O)N1CCCN(C)c2ccccc21 | ? | ? | -6% | i
COc1ccc(CN2CC(Oc3ccccc3C(=O)NC3CC3)C2)c(OC)c1 | -27% | ? | -2% | i
Cc1ccc(-n2c(C3CCN(C(=O)c4n[nH]c5ccccc45)CC3)n[nH]c2=O)cc1 | ? | -3% | 14% | i
O=C(NC[C@H]1OC[C@@H](NCc2cnc[nH]2)[C@@H]1O)c1cccs1 | -3%[174 µM] | -1%[172 µM] | 1%[70.6 µM] | i
Fc1ccc2nc(CO[C@H]3CN(Cc4ccc5ccccc5n4)C[C@H]3F)[nH]c2c1 | ? | 89µM* | ? | ?
COCCN1C(=O)c2cccn2CC1CNC(=O)c1ccc(-n2c(C)ccc2C)cc1 (stereo not given) | ? | 25µM* | . | .
CC(C)C(=O)N1CCOC[C@H](Oc2ccc(C(F)(F)F)cn2)C1 | -13%[138 µM] | -23%[172 µM] | 1%[70.6 µM] | i
O=C(c1ccc(Oc2ccccc2)cc1)N1CCOCC12CCN(Cc1ccccc1)CC2 | ? | ? | -19% | i
O=C(Nc1ccncn1)[C@@H]1C[C@@H](c2cccc(C(F)(F)F)c2)N(CC2CCOCC2)C1 | ? | 79µM* | -7%[70.6 µM] | i
COc1cccc(-c2noc(COC(=O)C3=CN(C)S(=O)(=O)N=C3C)n2)c1 | ? | ? | 13µM* | ?
COc1ccc(C(=O)N[C@H]2C[C@@H](Cc3cc(CN(C)C)on3)C2(C)C)cc1 | -16%[138 µM] | -19%[172 µM] | -3%[70.6 µM] | i
c1ccc(Nc2cc3c(cn2)CN(Cc2cnc[nH]2)CCN3)cc1 | ? | ? | -2%[70.6 µM] | ?
